# Laboratory results taken from PubChem BioAssay.
# The source made the active and inactive calls. Unless noted, how the calls were made is not given here.
# What was measured:
# [1] = tested on: Wnt5a (protein binding on small-molecule microarray); experiment: Wnt5a binders on small-molecule microarray, primary screen, biophysical, 635/667 nm fluorescence (AID 1142); settings: 635 nm fluorescence, higher = more signal;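 further: fluorescence read at 667 nm with signal to noise per printed feature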
# [2] = cell viability in Huh7 cells, primary screen, cytotoxicity control for HCV replication inhibitor project, CellTiter-Glo luminescence, basal, 48 h (AID 1143); settings: Huh7 HCV replicon, higher = more signal, called active from +8 up or from −8 down;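 further: Huh7 hepatoma cells carrying a hepatitis C replication reporter with no stimulus; test concentration not given here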
# [3] = P. aeruginosa biofilm formation inhibitors, primary screen, PAO1 strain, BacTiter-Glo luminescence, LB-PBS (AID 1144); settings: 12 h, higher = more signal
# [4] = CREB reporter modulators without forskolin, primary screen, cell-based, PC12, CRE-LacZ reporter, unstimulated (AID 1145); settings: no forskolin, luminescence, 4.5 h, higher = more signal, called active from +8 up or from −8 down
# [5] = CREB reporter modulators under forskolin, primary screen, cell-based, PC12, CRE-LacZ reporter, forskolin-stimulated (AID 1146); settings: luminescence, 4.5 h, higher = more signal, called active from +8 up or from −8 down;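 further: PC12 cells with 6xCRE LacZ reporter stimulated by forskolin 10 µM; beta-galactosidase reporter signal reflecting CREB driven transcription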
# [6] = target: Streptavidin (Streptomyces avidinii) (UniProt P22629); experiment: streptavidin binders on small-molecule microarray, primary screen, artefact control for SMM compound annotation, biophysical, 635/667 nm fluorescence (AID 1147); settings: streptavidin binding, higher = more signal;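 further: signal reflects streptavidin binding to arrayed compounds as a control protein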
# [7] = small-molecule binders of probe aInhba, primary screen, biochemical, small-molecule microarray, 635/667 nm fluorescence (AID 1148); settings: higher = more signal;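 further: score merges 667nm spot fluorescence with signal-to-noise for antibody binding to printed compounds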
# [8] = target: Torsin-1A (Homo sapiens) (UniProt O14656); experiment: torsin A binders from cell lysate, primary screen, small-molecule microarray, wild-type, 635/667 nm (AID 1149); settings: COS7 hTOR1A-WT lysate, 635 nm fluorescence, higher = more signal
# [9] = target: Torsin-1A (Homo sapiens) (UniProt O14656); experiment: small-molecule binders of mutant TOR1A in lysate, primary screen, cell lysate, small-molecule microarray, COS7 lysate, 635/667 nm fluorescence (AID 1150); settings: COS7 hTOR1A mutant lysate, 635 nm fluorescence, higher = more signal;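 further: score pools 667 nm emission and signal to noise measuring lysate protein binding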
# [10] = tested on: Sonic hedgehog protein (Shh); experiment: small-molecule binders of Shh protein, primary screen, biochemical, small-molecule microarray, 635/667 nm fluorescence (AID 1151); settings: small-molecule microarray binding, 635 nm fluorescence; higher = more signal;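 further: Shh protein binding to compounds spotted on small-molecule microarray slides; score combines spot fluorescence intensity with signal-to-noise across triplicate slides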
# [11] = E. coli DRC41 culture turbidity changes, primary screen, E. coli filamentation inducer project, strain DRC41, OD650, 48 h (AID 1152);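 further: E. coli MC1000 strain DRC41 lacking acrAB efflux pump and sulA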; settings: E. coli DRC41 (acrAB sulA), higher = more signal, called active from +8 up or from −8 down
# [12] = small-molecule binders of probe aLefty1, primary screen, biochemical, small-molecule microarray, 635/667 nm fluorescence (AID 1153); settings: higher = more signal;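 further: score merges spot fluorescence with signal-to-noise ratio from the scanned slide images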
# [13] = PSAC antagonists in infected red cells, primary screen, cell-based, P. falciparum Indochina, OD700, 1 h (AID 1154); settings: P. falciparum Indochina infected RBC osmotic lysis, higher = more signal, called active from +8 up or from −8 down
# [14] = PSAC antagonists in infected red cells, primary screen, cell-based, P. falciparum Indochina, OD700, 2 h (AID 1155);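 further: lysis reports solute entry through the parasite surface anion channel PSAC; channel blockers reduce lysis of infected cells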; settings: P. falciparum Indochina infected erythrocytes, osmotic lysis OD700; higher = more signal, called active from +8 up or from −8 down
# [15] = osmotic lysis modulators in infected erythrocytes, primary screen, PSAC antagonist project, cell-based, P. falciparum Indochina, OD700, 3 h (AID 1156); settings: higher = more signal, called active from +8 up or from −8 down
# [16] = PSAC antagonists in infected red cells, primary screen, cell-based, P. falciparum Indochina, OD700, 18 h (AID 1157); settings: P. falciparum Indochina infected erythrocytes, osmotic lysis OD700, 18 h; higher = more signal, called active from +8 up or from −8 down
# [17] = modulators of S6 phosphorylation in cells, primary screen, cell-based, A549, cytoblot, luminescence, serum-stimulated (AID 1158); settings: A549 phospho-S6 cytoblot, 5 h, higher = more signal;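 further: serum-stimulated A549 lung adenocarcinoma cells; signal is phosphorylated S6 detected by cytoblot immunostaining with HRP secondary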
# [18] = target: NADPH oxidase 2 (Homo sapiens) (UniProt P04839); experiment: NOX2-dependent H2O2 signal modulators, primary screen, NOX inhibitor project, cell-based, HEK293-NOX2, PMA-stimulated, Amplex Red fluorescence (AID 1159); settings: 45 min, higher = more signal, called active from +8 up or from −8 down; further: test concentration not given here
# [19] = target: NADPH oxidase 4 (Homo sapiens) (UniProt Q9NPH5); experiment: NOX4-dependent H2O2 signal modulators, primary screen, NOX inhibitor project, cell-based, HEK293-NOX4, tetracycline-induced, Amplex Red fluorescence (AID 1160); settings: 45 min, higher = more signal, called active from +8 up or from −8 down
# [20] = target: NADPH oxidase 5 (Homo sapiens) (UniProt Q96PH1); experiment: NOX5-dependent H2O2 signal modulators, primary screen, NOX inhibitor project, cell-based, HEK293-NOX5, Amplex Red fluorescence (AID 1161); settings: HEK293-NOX5, ionomycin, 45 min, higher = more signal
# NADPH oxidase 5 (Homo sapiens), sequence (Q96PH1 whole entry, looked up): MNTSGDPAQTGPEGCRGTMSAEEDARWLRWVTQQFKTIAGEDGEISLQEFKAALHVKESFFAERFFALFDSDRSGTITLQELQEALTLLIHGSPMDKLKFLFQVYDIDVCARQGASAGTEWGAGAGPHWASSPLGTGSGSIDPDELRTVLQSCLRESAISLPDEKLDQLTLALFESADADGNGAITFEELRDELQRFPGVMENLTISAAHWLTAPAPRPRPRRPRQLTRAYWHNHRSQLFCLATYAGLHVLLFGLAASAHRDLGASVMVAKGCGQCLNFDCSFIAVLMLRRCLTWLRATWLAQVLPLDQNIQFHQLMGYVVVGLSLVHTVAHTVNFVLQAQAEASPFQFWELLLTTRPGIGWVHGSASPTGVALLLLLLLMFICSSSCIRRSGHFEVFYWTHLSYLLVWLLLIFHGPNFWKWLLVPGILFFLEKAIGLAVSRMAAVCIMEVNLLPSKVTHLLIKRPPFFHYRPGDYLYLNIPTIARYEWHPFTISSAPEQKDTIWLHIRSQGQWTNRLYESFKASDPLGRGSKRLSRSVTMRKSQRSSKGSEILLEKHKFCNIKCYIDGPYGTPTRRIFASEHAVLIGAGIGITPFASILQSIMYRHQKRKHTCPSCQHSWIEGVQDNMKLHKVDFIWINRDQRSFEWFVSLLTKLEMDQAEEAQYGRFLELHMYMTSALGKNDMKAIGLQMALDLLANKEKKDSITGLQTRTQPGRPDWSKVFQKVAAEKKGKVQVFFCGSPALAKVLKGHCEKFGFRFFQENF
# NADPH oxidase 2 (Homo sapiens), sequence (P04839 whole entry, looked up): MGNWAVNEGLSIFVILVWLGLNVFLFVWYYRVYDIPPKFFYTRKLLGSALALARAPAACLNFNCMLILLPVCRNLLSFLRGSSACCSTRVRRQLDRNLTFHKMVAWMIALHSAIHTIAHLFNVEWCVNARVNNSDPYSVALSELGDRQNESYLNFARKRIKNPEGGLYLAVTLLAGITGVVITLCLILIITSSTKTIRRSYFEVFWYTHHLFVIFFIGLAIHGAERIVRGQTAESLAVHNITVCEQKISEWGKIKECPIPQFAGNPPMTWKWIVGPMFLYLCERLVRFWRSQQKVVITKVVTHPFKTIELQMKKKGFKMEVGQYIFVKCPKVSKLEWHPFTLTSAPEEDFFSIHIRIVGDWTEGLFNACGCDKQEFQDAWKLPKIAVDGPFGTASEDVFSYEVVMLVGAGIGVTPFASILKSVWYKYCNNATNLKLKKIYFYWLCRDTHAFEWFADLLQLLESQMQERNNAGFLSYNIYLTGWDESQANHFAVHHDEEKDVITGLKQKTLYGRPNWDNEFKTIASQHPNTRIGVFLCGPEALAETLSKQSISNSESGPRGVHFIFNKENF
# NADPH oxidase 4 (Homo sapiens), sequence (Q9NPH5 whole entry, looked up): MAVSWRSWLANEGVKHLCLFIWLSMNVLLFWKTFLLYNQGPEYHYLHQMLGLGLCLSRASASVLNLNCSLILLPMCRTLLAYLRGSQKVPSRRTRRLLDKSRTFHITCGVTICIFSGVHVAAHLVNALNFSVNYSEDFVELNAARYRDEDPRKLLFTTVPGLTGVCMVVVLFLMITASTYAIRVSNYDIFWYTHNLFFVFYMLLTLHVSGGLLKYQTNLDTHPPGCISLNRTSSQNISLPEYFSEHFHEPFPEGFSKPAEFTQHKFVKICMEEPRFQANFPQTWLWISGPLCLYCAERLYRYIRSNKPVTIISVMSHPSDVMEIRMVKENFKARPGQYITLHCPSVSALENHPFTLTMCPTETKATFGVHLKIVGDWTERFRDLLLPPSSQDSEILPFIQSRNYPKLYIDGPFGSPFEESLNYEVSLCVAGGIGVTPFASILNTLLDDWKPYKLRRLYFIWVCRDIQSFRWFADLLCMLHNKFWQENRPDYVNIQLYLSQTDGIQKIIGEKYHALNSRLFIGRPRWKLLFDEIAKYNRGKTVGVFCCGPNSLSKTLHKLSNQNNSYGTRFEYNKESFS
# Torsin-1A (Homo sapiens), sequence (O14656 whole entry, looked up): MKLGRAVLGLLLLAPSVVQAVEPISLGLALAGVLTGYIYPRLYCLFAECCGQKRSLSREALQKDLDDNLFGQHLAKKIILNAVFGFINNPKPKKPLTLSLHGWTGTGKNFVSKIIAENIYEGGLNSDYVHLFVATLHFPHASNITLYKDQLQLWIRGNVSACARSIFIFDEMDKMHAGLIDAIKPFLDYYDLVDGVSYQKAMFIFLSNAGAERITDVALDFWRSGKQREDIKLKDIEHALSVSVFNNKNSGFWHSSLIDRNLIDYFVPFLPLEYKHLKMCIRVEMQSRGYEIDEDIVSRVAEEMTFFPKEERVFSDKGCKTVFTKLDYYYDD
# Streptavidin (Streptomyces avidinii), sequence (P22629 whole entry, looked up): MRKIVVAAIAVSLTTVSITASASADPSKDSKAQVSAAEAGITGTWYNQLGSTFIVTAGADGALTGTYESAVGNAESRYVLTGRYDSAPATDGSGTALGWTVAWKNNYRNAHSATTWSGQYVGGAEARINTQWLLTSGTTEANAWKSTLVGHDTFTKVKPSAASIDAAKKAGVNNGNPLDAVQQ
Structure (SMILES),composite z-score [1],z-score [2],z-score [3],z-score [4],z-score [5],composite z-score [6],composite z-score [7],composite z-score [8],composite z-score [9],composite z-score [10],z-score [11],composite z-score [12],z-score [13],z-score [14],z-score [15],z-score [16],z-score [17],z-score [18],z-score [19],z-score [20]
C=C(/C(=C/C[C@@H](OC(C)=O)c1ccc(CO)o1)c1cc(C(=O)OC)ccc1OC)C(C)C,0.201,-0.143 (inactive),-0.0434 (inactive),0.247 (inactive),2.78 (inactive),-0.446,0.148,0.431,0.549,1.07,0.225 (inactive),-0.0536,4.3 (inactive),0.758 (inactive),1.35 (inactive),0.479 (inactive),-0.0642,-0.169 (inactive),-0.673 (inactive),-0.988
COC(=O)[C@@]1(Cc2ccccc2CN=[N+]=[N-])N=C(c2ccc(OCCCO)cc2)O[C@H]1c1ccccc1CN=[N+]=[N-],1.25,-4.34 (inactive),-0.166 (inactive),1.75 (inactive),-0.547 (inactive),-0.754,-0.154,-2.13,0.0755,-0.427,-0.586 (inactive),0.0288,21.8 (active),7.79 (inactive),0.912 (inactive),1.72 (inactive),0.141,-2.2 (inactive),-0.00368 (inactive),-2.01
C=C(/C(=C/C[C@H](OC(=O)c1ccncc1)c1ccccc1OCCO)c1cnc2ccccc2c1)C(C)C,0.733,-0.0956 (inactive),-0.91 (inactive),2.52 (inactive),1.5 (inactive),1.81,0.0471,1.06,1.07,2.01,-0.227 (inactive),0.313,11.1 (active),1.86 (inactive),1.41 (inactive),0.553 (inactive),0.125,-1.71 (inactive),-0.391 (inactive),-0.914
CCCCCCCCCCC(O)C1C=CC2C(=O)N(c3ccccc3)C(=O)C2N1Nc1ccccc1F (stereo not given),-0.13,0.325 (inactive),-0.425 (inactive),-1.09 (inactive),0.476 (inactive),0.282,0.0074,-0.35,-0.524,-0.992,-1.43 (inactive),0.145,2.64 (inactive),1.45 (inactive),-0.518 (inactive),1.91 (inactive),-0.827,-0.534 (inactive),0.101 (inactive),-1.24
CCOC(=O)C1=C[C@@H](C(C)(C)C)N(S(=O)(=O)c2ccc(C)cc2)[C@H]1c1ccccc1,0.251,-4.44 (inactive),1.43 (inactive),0.696 (inactive),-0.276 (inactive),1.29,0.27,0.0214,0.611,0.871,-0.492 (inactive),0.407,-0.132 (inactive),0.457 (inactive),-0.803 (inactive),-0.0282 (inactive),-0.667,-0.707 (inactive),-0.655 (inactive),-0.083
O=C1C[C@@](C(=O)NCC(F)(F)F)(c2ccc([N+](=O)[O-])cc2)[C@@H](c2ccc(CO)cc2)N1CC12CC3CC(CC(C3)C1)C2,0.988,-5.79 (inactive),-0.542 (inactive),0.324 (inactive),-1.01 (inactive),0.261,0.216,0.406,0.397,1.34,-0.0809 (inactive),0.282,5.86 (inactive),0.525 (inactive),2.97 (inactive),-0.092 (inactive),2.16,-0.178 (inactive),-3.52 (inactive),-5.17
C=C(CCCC)C(=O)CC[C@@H](OC(=O)c1cccnc1)c1ccc(OCCO)cc1,1.08,-2.32 (inactive),0.383 (inactive),11.5 (active),1.62 (inactive),-0.444,0.0857,1.12,0.507,2.35,-0.704 (inactive),0.178,20.2 (active),4.63 (inactive),-0.367 (inactive),0.774 (inactive),-0.58,-1.3 (inactive),-0.918 (inactive),-1.39
[N-]=[N+]=NCc1ccccc1C[C@]1(C(=O)N2CCOCC2)COC(c2ccc(OCCCO)cc2)=N1,0.0879,-3.07 (inactive),-0.983 (inactive),1.69 (inactive),-0.931 (inactive),1.6,0.0888,1.71,1.56,0.179,2.57 (inactive),0.691,26.6 (active),15 (active),3.85 (inactive),2.64 (inactive),0.338,-3.84 (inactive),-0.698 (inactive),-3.14
COC(=O)[C@@]1(Cc2ccccc2CN=[N+]=[N-])N=C(c2ccc(OCCCO)cc2)O[C@H]1c1ccccc1,0.337,-4.77 (inactive),-1.09 (inactive),2.38 (inactive),-0.923 (inactive),-0.533,0.412,0.0213,0.925,0.381,-0.571 (inactive),0.105,23.6 (active),19.8 (active),0.882 (inactive),3.64 (inactive),0.216,-2.19 (inactive),-0.348 (inactive),-2.48
